Here are results for 55 compounds from PubChem BioAssay AID720504 (National Center for Advancing Translational Sciences (NCATS), 2013).

In all, about 360,000 compounds went through this assay and about 10,000 (2.8%) were called active. Another 4% or so got no clear call; they are omitted. Shown is part of a subset that was picked to be rich in actives. A number with no mark means an inactive call. Calls come from the whole dose curve; as a rule, active = well fitted inhibition curve with a large enough effect; inconclusive = small, poorly fitted or top-dose-only effect; inactive = flat fitted curve, though single readings scatter.
% is set by controls: 0 for no effect and ±100 for the full control effect; potency is the fitted concentration of half-maximal effect.

The target in this test is Serine/threonine-protein kinase PLK1 (Homo sapiens) (UniProt P53350). Put plainly: qHTS for Inhibitors of PLK1-PDB (polo-like kinase 1 - polo-box domain): Primary Screen. For max response, negative = inhibition: series mostly up to about 57 µM. Note: nearly all actives have a fitted effect of over 65% in size. The following applies: Plk1 PBD binding of FITC phosphopeptide, fluorescence polarization.
Chain of Serine/threonine-protein kinase PLK1 (Homo sapiens) (P53350 whole entry, looked up, the tested form may be a part): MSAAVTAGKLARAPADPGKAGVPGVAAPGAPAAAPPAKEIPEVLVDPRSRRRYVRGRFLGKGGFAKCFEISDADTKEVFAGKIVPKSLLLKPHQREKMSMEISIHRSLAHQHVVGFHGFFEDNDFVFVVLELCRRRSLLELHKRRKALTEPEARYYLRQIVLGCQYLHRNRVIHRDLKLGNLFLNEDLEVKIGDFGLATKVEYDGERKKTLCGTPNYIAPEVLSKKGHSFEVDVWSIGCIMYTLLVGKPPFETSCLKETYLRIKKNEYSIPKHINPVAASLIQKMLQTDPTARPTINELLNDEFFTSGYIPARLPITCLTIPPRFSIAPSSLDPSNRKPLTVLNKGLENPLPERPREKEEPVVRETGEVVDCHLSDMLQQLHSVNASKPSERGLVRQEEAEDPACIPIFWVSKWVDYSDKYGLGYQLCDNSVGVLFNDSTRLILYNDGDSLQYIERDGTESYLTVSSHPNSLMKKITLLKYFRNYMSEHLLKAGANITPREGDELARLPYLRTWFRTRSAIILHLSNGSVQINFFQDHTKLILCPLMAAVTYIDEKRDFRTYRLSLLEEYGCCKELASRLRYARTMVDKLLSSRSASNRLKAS
For `COc1ccc(S(=O)(=O)NCC(=O)NCc2cc(=O)n(C)c(=O)n2C)cc1F`, the max response, negative = inhibition is -15.2%. Same read-out and setting: the same measure for `CC(=O)N=c1ncn(CC(COC(C)=O)OC(C)=O)c2nc[nH]c12` (stereo not given): -2.18%; for `CN(Cc1nc2ccccc2s1)C(=O)c1ccc(F)cc1`: -6.86%.

`O=[N+]([O-])c1cccc2ncccc12`: the Potency is 3.77 µM (active). `Cc1nccn1-c1ccc(NC(=O)[C@H]2O[C@@H](n3ccc(=O)[nH]c3=O)[C@H](O)[C@@H]2O)cc1`: the max response, negative = inhibition was 0.546%. The same measure, in the same setting: the same measure for `CN(C)/C=C1\C=C(c2ccccc2)OC1=O`: -6%; for `CC(=O)Nc1cc(-c2ccc(N3CCN(C)CC3)cc2)cn2c(-c3ccc(F)cc3)cnc12`: 1.71%; for `CC1(C(=O)Nc2cccc3c2CCCC3)CCN1C(=O)C1(c2ccccc2)CC1` (stereo not given): 2.66%.

Take `O=C(NCCOc1ccccc1)N1[C@H]2CC[C@@H]1C=C(c1ccc(F)cc1OCc1ccccc1)C2`: the max response, negative = inhibition is -5.72%. For `O=c1cc(-c2ccccc2)nc(N2CCCCC2)[nH]1`, the Potency is 23.8 µM (active). For the compound `CCCCCCN1CCN(C2CN(Cc3cn(CCCCCC)nn3)S(=O)(=O)C2)CC1` (stereo not given), the max response, negative = inhibition is 6.53%. `CN(C)c1ccc(C(=S)N2CCN(C(=S)Nc3ccc(Cl)cc3)CC2)cc1`: the Potency is 6.7 µM (active). Consider `O=C(CC1SC(=Nc2ccccc2)N(Cc2ccccn2)C1=O)Nc1cccc(Cl)c1` (stereo not given), for which the Potency was 29.9 µM (active).

On to `O=C(c1ccccc1Oc1ccccc1)N1CCN(c2ccc(F)cc2)CC1`, for which the Potency was 26.7 µM (active).

`CCCCC[C@H](C)N1C[C@@H](COCc2ccccc2)Oc2cc(N3CCC[C@@H]3CO)ccc2S1(=O)=O`: the max response, negative = inhibition was -6.61%. As to `O=C(O)c1ccccc1N=N/C(=N/Nc1cc(S(=O)(=O)O)ccc1O)c1ccccc1`, the Potency was 16.8 µM (active). As to `CC(C)c1ccc(C(=O)OC2CCOC2=O)cc1` (stereo not given), the max response, negative = inhibition is -4.1%. Same read-out and setting: the same measure for `O=C(N/N=C\c1cccc(Br)c1)c1ccccc1-n1cccc1`: -3.78%; for `Nc1nc2c(Br)ccc(Br)c2cc1C(=O)NCCc1ccccc1`: -9.21%; for `CCCNC(=O)C1(C)CCCN(C(=O)c2oc3ccccc3c2C)C1` (stereo not given): -5.78%.

For the compound `COc1cccc(CN(C)C(=O)CC23CC4CC(CC(C4)C2)C3)c1OC`, the Potency was 29.9 µM (active). Consider `Cc1ccc(C(=O)OCC(=O)NCc2ccc3c(c2)OCO3)s1`, for which the max response, negative = inhibition is -7.48%.

For the compound `COc1cccc(CNS(=O)(=O)c2ccc3c(c2)CC(C)N3C(=O)C2CCC2)c1` (stereo not given), the max response, negative = inhibition is -3.29%. Regarding `O=C(O)c1ccc2c(=O)n3c(nc2c1)/C(=C/c1ccc(OC(F)F)cc1OC(F)F)CC3`, the Potency was 10.6 µM (active).

As for `CS(=O)(=O)c1ccc(C(=O)NNC(=O)c2cccs2)cc1`, the max response, negative = inhibition is -0.622%.

With `CC1(C)Cc2c(sc(NC(=O)C(=O)N3CCOCC3)c2C#N)CO1`, the Potency is 9.47 µM (active).

As to `Cc1noc(NS(=O)(=O)c2ccc(NC(=O)c3oc4ccc(F)cc4c3C)cc2)c1C`, the max response, negative = inhibition is -10.8%. As for `Cn1c2c(c(=O)n(C)c1=O)C(c1cccc(F)c1)C(C#N)=C(N)O2` (stereo not given), the max response, negative = inhibition was -22.7%. For `COc1ccc(S(=O)(=O)NC(=O)C2(C)CCN2C(=O)c2ccccc2CCc2ccccc2)cc1` (stereo not given), the max response, negative = inhibition is -9.6%. The same measure, in the same setting: next, `O=C(O)COc1nsnc1N1CCOCC1`: -5.74%; `O=C(/C=C/NNC(=O)c1cccc(Br)c1)c1ccccc1`: -5.78%. Consider `O=C(CC[C@H]1O[C@@H](n2ccc(=O)[nH]c2=O)[C@H](O)[C@@H]1O)N[C@H](Cc1ccccc1)C(=O)NCc1ccco1`, for which the max response, negative = inhibition is -11.9%.

`CC(C)[C@H](NC(=O)c1ccccc1F)C(=O)Nc1cccc(S(=O)(=O)N2CCOCC2)c1`: the max response, negative = inhibition is 2.03%. Still for that read-out and setting: next, `COC(=O)C1=CN(C)C=C(C(=O)OC)C1c1ccc(Cl)cc1Cl`: 2.45%; `COC(=O)CNC(=O)c1ccc(OC2CCN(C(=O)C3CC3)CC2)cc1`: -1.29%; `Cc1ccccc1S(=O)(=O)NC(=O)C1(C)CCN1C(=O)C1(c2ccc(Cl)cc2)CC1` (stereo not given): 3.44%. The same measure, in the same setting: next, `Cc1ccc(NC(=O)c2ccco2)cc1`: -4.07%.

In the case of `CC1(C(=O)NCC2CCOCC2)Cc2c(-c3cccc(C(N)=O)c3)ccnc2O1` (stereo not given), the max response, negative = inhibition was -6.03%. Still for that read-out and setting: the same measure for `CCOc1ccc(C2C(C#N)=C(N)N(N(C)C)C3=C2C(=O)CCC3)cc1` (stereo not given): -4.98%.

For the compound `O=C(Nc1nsc(-c2ccccc2)n1)c1ccncc1`, the max response, negative = inhibition was 0.306%. As for `O=C(CSc1nc2cccc(F)c2c(=O)n1-c1ccccc1)Nc1ccc2c(c1)CCC2`, the max response, negative = inhibition was -2.85%.

Turning to `Cc1ccc([C@H]2C[C@H](O)[C@@H](n3cc(COC(=O)c4ccccc4)nn3)CN2C(=O)C2CCCCC2)cc1`, the max response, negative = inhibition was -1.5%. For `C[C@@H]1CC2=C(C(=O)OC(C)(C)O2)[C@@H](C2CC2)O1`, the max response, negative = inhibition is -2.71%. The same measure, in the same setting: the same measure for `CCOC(=O)C1CCCN(C(=O)c2cccc3ccccc23)CC1` (stereo not given): -9.5%. With `C[C@H](CO)N1C[C@H](C)[C@@H](CN(C)S(=O)(=O)c2ccc(F)cc2)OCc2cnnn2CCCC1=O`, the max response, negative = inhibition is -19.3%. Still for that read-out and setting: next, `CCOC(=O)c1cccc(NC(=O)CN(c2ccc(C)cc2)S(=O)(=O)c2c(C)noc2C)c1`: -3.68%. Consider `O=C(Nc1ccccc1-c1nnn(CC(=O)N2CCN(c3ccccc3)CC2)n1)c1cccs1`, for which the max response, negative = inhibition is -6.64%. On to `O[C@@H]1C[C@H](c2ccccc2)N(Cc2cccs2)C[C@H]1n1cc(C2CC2)nn1`, for which the max response, negative = inhibition was -0.363%.

`CCOC(=O)c1cc(-c2sc(NC(=O)c3ccccc3)nc2C)n(-c2ccc(Br)cc2)n1`: the max response, negative = inhibition was -6.87%.

As for `CCOC(=O)c1sc(=NC(=O)/C=C/c2cccs2)n(C)c1C`, the Potency is 26.7 µM (active).

As to `CCCCNC(=O)C1CCC(CNS(=O)(=O)c2ccc(NC(C)=O)cc2)CC1` (stereo not given), the max response, negative = inhibition was -1.34%. On to `CSc1nccc(NC(=O)c2ccc(C(C)(C)C)cc2)n1`, for which the max response, negative = inhibition is -8.27%. Regarding `Cn1c(=O)[nH]c(=O)c2c1[nH]c(=S)n2Cc1ccccc1`, the Potency is 23.8 µM (active). For `COc1ccc(N(CC(=O)NCC2CCCO2)C(=O)CCC(=O)Nc2nccs2)c(OC)c1` (stereo not given), the max response, negative = inhibition was -9.55%. Take `CCCn1c(SCC(=O)Nc2c(C)cccc2C)nnc1C(C)C`: the max response, negative = inhibition is -7.66%.
